Data published in PubChem BioAssay (EPA / NIEHS).
Results filed as inconclusive are left out. The source made the active and inactive calls. The calls were made as follows, unless noted: active = hit-call score of the fitted dose curve at least 0.9, where 1 is the maximum; inconclusive = response in the unintended direction; inactive = score below 0.9.

Experiments:
[1] = target: Steroid hormone receptor ERR1 (Homo sapiens) (UniProt P11474); experiment: ATG_ERRa_TRANS: Attagene TRANS-FACTORIAL HepG2 Assay for human Estrogen-Related Receptor alpha (ERRa) (AID 2282971); conditions: HepG2 Attagene TRANS reporter, ERRa transactivation
Sequence of Steroid hormone receptor ERR1 (Homo sapiens) (P11474 whole entry, looked up, the tested form may be a part): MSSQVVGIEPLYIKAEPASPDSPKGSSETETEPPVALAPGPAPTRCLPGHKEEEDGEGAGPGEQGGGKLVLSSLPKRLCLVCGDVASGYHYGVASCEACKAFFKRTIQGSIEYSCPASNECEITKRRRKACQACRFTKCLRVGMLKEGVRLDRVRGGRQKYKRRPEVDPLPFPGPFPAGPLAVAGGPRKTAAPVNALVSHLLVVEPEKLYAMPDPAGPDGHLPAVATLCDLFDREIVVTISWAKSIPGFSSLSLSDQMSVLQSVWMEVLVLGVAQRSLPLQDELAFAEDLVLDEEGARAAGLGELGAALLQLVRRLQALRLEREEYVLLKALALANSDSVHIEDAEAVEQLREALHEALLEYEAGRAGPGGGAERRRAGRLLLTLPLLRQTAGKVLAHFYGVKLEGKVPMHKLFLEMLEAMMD
Method in brief: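 HepG2 cells transiently transfected with GAL4-UAS reporter units and chimeric NR-Gal4 constructs; after 24 hour compound incubation, reporter mRNA quantified by RT-PCR, fluorescent labelling and capillary electrophoresis, gain of signal versus DMSO.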

[2] = target: X-box-binding protein 1 (Homo sapiens) (UniProt P17861); experiment: ATG_Xbp1_CIS: Attagene CIS-FACTORIAL HepG2 Assay for human X-box Binding Protein 1 (XBP1) (AID 2282972; active = hit-call score of the fitted dose curve at least 0.9, where 1 is the maximum; inactive = score below 0.9); conditions: HepG2 XBP1 cis-element reporter, Attagene multiplex; actives raise or lower the signal
Sequence of X-box-binding protein 1 (Homo sapiens) (P17861 whole entry, looked up): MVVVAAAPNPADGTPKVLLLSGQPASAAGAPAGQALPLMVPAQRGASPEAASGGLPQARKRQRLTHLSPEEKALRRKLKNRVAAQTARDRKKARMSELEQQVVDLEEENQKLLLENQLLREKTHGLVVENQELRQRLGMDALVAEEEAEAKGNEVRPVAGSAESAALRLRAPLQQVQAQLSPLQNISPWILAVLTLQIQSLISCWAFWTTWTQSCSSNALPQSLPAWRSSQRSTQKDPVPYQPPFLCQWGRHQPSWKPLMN
Method in brief: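 After a 24-hour chemical exposure of HepG2 cells carrying cis-regulated reporters, reporter mRNA levels are assessed. Quantification uses RT-PCR, 6-FAM labelling and capillary electrophoresis. Gain- or loss-of-signal is fitted against DMSO.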

[3] = ATG_M_19_TRANS: Attagene TRANS-FACTORIAL HepG2 Assay for M19 Transcription Factor (Internal Marker) (AID 2282974); conditions: HepG2 Attagene TRANS-FACTORIAL M19 internal marker reporter
Method in brief: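 24 h chemical exposure of transiently transfected HepG2 (MRTU library). RNA → oligo(dT) RT → PCR → 6-FAM labelling → HpaI cut → CE fluorescence. Positive-direction fit vs DMSO baseline; background internal-marker readout.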

[4] = target: Estrogen-related receptor gamma (Homo sapiens) (UniProt P62508); experiment: ATG_ERRg_TRANS: Attagene TRANS-FACTORIAL HepG2 Assay for human Estrogen-Related Receptor gamma (ERRg) (AID 2282977); conditions: HepG2 Attagene TRANS reporter, ERRg transactivation;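 also: hits increase reporter signal over DMSO so potencies reflect activators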
Sequence of Estrogen-related receptor gamma (Homo sapiens) (P62508 whole entry, looked up, the tested form may be a part): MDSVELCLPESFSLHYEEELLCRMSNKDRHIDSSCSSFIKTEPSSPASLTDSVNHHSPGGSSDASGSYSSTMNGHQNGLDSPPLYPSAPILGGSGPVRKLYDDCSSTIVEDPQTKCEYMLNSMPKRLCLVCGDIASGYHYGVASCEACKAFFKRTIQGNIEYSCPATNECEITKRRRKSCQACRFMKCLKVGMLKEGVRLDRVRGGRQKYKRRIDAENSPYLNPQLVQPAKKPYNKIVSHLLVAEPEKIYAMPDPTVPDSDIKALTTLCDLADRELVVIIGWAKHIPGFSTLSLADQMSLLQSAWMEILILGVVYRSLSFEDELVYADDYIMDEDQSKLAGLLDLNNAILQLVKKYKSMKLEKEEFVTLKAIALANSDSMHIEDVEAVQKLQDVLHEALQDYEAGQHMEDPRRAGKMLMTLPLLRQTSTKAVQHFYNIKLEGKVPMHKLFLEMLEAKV
Method in brief: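 HepG2 cells transiently transfected with multiplexed GAL4-UAS reporter units and chimeric NR-Gal4 constructs were exposed to test chemicals for 24 h. Reporter mRNA was measured by RT-PCR, 6-FAM primer extension, HpaI digestion and capillary electrophoresis; gain-of-signal versus DMSO.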

[5] = target: Glucocorticoid receptor (Homo sapiens) (UniProt P04150); experiment: ATG_GR_TRANS: Attagene TRANS-FACTORIAL HepG2 Assay for human Glucocorticoid Receptor (GR) (AID 2282978); conditions: HepG2 Attagene TRANS GR reporter, mRNA transcription;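 also: activators score as hits since higher reporter transcript over DMSO is fitted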
Sequence of Glucocorticoid receptor (Homo sapiens) (P04150 whole entry, looked up, the tested form may be a part): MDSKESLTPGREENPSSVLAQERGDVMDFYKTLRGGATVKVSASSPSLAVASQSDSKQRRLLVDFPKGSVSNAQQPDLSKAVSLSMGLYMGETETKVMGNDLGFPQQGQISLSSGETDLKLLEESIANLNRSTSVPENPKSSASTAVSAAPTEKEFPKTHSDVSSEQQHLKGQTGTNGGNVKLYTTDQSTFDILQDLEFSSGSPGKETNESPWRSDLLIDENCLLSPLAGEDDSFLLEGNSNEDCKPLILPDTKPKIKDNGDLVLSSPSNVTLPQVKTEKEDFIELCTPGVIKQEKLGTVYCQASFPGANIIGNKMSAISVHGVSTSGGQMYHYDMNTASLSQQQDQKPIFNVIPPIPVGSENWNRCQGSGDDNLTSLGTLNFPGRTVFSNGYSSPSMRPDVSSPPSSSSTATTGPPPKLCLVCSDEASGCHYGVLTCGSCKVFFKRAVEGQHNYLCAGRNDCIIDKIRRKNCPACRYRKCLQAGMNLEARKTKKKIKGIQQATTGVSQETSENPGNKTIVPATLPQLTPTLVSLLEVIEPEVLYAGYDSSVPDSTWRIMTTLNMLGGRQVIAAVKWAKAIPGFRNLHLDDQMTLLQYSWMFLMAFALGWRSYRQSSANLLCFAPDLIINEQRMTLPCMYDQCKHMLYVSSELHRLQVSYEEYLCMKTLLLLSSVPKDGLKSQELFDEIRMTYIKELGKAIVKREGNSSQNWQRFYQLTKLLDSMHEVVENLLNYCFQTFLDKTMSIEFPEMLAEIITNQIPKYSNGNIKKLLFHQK
Method in brief: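 Transient MRTU transfection of HepG2 (GAL4-UAS reporters, exogenous NR-GAL4 chimeras), 24 h dosing. Readout: reporter transcript via RT-PCR + capillary electrophoresis fluorescence. Positive direction vs DMSO baseline.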

[6] = target: Hepatocyte nuclear factor 4-alpha (Homo sapiens) (UniProt P41235); experiment: ATG_HNF4a_TRANS: Attagene TRANS-FACTORIAL HepG2 Assay for human Hepatocyte Nuclear Factor 4 alpha (HNF4a) (AID 2282982); conditions: HepG2 HNF4a transactivation reporter, mRNA readout
Sequence of Hepatocyte nuclear factor 4-alpha (Homo sapiens) (P41235 whole entry, looked up, the tested form may be a part): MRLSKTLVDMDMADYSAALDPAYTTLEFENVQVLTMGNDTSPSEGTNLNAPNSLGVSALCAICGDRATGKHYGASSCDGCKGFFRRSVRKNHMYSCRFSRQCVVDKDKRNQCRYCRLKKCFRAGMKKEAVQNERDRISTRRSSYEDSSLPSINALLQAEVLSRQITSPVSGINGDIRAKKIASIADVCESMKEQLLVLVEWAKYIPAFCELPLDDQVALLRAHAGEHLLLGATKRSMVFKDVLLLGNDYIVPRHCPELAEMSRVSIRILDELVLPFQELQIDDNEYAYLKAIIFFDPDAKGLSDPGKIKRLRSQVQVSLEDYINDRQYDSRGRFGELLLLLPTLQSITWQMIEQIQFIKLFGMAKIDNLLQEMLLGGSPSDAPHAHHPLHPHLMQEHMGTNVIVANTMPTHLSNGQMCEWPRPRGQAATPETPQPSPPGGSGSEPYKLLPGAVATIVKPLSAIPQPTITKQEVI
Method in brief: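 Gain-of-signal mRNA induction, relative to DMSO vehicle, was read after 24 h compound treatment of HepG2 cells bearing transfected GAL4-UAS reporters. Detection used RT-PCR, 6-FAM primer extension and capillary electrophoresis.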

[7] = target: Transcriptional activator Myb (Homo sapiens) (UniProt P10242); experiment: ATG_Myb_CIS: Attagene CIS-FACTORIAL HepG2 Assay for human Myeloblastosis (Myb) Proto-Oncogene Transcription Factor (AID 2282986; active = hit-call score of the fitted dose curve at least 0.9, where 1 is the maximum; inactive = score below 0.9); conditions: HepG2 Attagene CIS-FACTORIAL Myb reporter transcription; actives raise or lower the signal
Sequence of Transcriptional activator Myb (Homo sapiens) (P10242 whole entry, looked up): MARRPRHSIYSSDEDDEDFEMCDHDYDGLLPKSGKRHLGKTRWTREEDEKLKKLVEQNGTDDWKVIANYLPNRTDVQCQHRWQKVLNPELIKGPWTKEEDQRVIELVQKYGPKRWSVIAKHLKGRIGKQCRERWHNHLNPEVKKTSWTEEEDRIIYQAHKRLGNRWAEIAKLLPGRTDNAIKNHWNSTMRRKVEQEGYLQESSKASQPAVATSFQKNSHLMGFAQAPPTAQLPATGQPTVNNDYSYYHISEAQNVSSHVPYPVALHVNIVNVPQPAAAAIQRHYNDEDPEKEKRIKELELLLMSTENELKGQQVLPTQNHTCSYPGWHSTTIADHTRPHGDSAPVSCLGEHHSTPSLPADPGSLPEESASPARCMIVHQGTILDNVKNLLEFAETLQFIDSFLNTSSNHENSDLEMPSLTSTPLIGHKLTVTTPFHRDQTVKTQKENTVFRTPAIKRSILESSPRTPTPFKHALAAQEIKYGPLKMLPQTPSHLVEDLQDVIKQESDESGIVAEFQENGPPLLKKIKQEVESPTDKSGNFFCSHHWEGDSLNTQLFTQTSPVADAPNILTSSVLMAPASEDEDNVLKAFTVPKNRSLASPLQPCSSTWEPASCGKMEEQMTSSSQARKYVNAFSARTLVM
Method in brief: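 HepG2, transient MRTU transfection (cis-element promoters, endogenous TF activity), 24 h compound exposure. Readout: reporter mRNA via RT-PCR, 6-FAM labeling, HpaI digest, capillary electrophoresis. Gain/loss fit vs DMSO.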

[8] = target: Nuclear respiratory factor 1 (Homo sapiens) (UniProt Q16656); experiment: ATG_NRF1_CIS: Attagene CIS-FACTORIAL HepG2 Assay for human Nuclear Respiratory Factor 1 (NRF1) Orphan Gene (AID 2282987; active = hit-call score of the fitted dose curve at least 0.9, where 1 is the maximum; inactive = score below 0.9); conditions: HepG2 NRF1 cis-element reporter, Attagene multiplex; actives raise or lower the signal
Sequence of Nuclear respiratory factor 1 (Homo sapiens) (Q16656 whole entry, looked up): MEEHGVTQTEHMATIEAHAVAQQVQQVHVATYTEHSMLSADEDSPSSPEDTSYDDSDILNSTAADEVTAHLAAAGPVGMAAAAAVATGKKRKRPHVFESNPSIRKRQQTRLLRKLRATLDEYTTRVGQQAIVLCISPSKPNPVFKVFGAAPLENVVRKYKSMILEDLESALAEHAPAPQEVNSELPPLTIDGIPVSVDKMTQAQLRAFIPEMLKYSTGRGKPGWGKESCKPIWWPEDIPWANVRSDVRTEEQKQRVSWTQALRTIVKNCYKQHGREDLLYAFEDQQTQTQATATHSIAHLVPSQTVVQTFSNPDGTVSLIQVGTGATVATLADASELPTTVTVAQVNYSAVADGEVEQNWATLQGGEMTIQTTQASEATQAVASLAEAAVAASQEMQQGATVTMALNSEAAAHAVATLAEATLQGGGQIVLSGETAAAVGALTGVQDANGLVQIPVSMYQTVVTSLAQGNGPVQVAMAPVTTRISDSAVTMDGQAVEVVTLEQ
Method in brief: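 Endogenous NRF1-driven reporter transcription measured in transiently transfected human HepG2 liver cells. Readout: reporter mRNA by RT-PCR and capillary electrophoresis with fluorescence detection, 24 h post-dosing. Gain or loss of signal fitted relative to DMSO baseline.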

[9] = ATG_NFI_CIS: Attagene CIS-FACTORIAL HepG2 Assay for human Nuclear Factor I (NFI) (AID 2282989; active = hit-call score of the fitted dose curve at least 0.9, where 1 is the maximum; inactive = score below 0.9); conditions: HepG2 cis-regulatory reporter, NFI response element transcription; actives raise or lower the signal
Method in brief: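 Endogenous TF activity in HepG2 cells transiently transfected with cis-element-driven multiplexed reporter units, read 24 h after dosing. Reporter mRNA quantified by RT-PCR, 6-FAM labelling, HpaI digestion and capillary electrophoresis; bidirectional fit versus DMSO.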

[10] = target: Myc proto-oncogene protein (Homo sapiens) (UniProt P01106); experiment: ATG_Myc_CIS: Attagene CIS-FACTORIAL HepG2 Assay for human Myelocytomatosis (Myc) Proto-Oncogene Transcription Factor (AID 2282990; active = hit-call score of the fitted dose curve at least 0.9, where 1 is the maximum; inactive = score below 0.9); conditions: HepG2, Attagene cis-reporter transcription factor activity; actives raise or lower the signal
Sequence of Myc proto-oncogene protein (Homo sapiens) (P01106 whole entry, looked up): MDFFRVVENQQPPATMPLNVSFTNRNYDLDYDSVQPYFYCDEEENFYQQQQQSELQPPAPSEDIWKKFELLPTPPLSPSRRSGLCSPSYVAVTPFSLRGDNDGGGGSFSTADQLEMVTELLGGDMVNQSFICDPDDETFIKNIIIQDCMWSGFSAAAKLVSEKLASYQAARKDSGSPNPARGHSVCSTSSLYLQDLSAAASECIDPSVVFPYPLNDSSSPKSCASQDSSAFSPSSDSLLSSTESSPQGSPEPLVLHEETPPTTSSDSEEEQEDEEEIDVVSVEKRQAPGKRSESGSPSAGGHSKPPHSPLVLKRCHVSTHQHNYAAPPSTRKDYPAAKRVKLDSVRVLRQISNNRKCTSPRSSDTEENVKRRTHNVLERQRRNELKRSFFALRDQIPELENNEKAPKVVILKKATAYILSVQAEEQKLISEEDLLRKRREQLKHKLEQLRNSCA
Method in brief: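 Transiently transfected HepG2 cells bearing cis-promoter reporter units for endogenous transcription factors; 24 h exposure. Reporter mRNA measured by RT-PCR, 6-FAM primer extension, HpaI cut and capillary electrophoresis; bidirectional fit relative to DMSO.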

[11] = ATG_NRF2_ARE_CIS: Attagene CIS-FACTORIAL HepG2 Assay for human Nuclear Factor Erythroid 2 Related Factor 2 (NFR2) response to Antioxidant Response Elements (ARE) (AID 2282992; active = hit-call score of the fitted dose curve at least 0.9, where 1 is the maximum; inactive = score below 0.9); conditions: HepG2 Attagene ARE/NRF2 reporter, transcription factor activity; actives raise or lower the signal
Method in brief: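 Cis-factorial assay: transfected HepG2 reporter library, 24 h dosing, mRNA readout via RT-PCR/CE; DMSO-referenced bidirectional analysis.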

[12] = target: Androgen receptor (Homo sapiens) (UniProt P10275); experiment: ATG_AR_TRANS: Attagene TRANS-FACTORIAL HepG2 Assay for human Androgen Receptor (AR) (AID 2282973); conditions: HepG2 Attagene TRANS-FACTORIAL AR reporter transcription
Sequence of Androgen receptor (Homo sapiens) (P10275 whole entry, looked up, the tested form may be a part): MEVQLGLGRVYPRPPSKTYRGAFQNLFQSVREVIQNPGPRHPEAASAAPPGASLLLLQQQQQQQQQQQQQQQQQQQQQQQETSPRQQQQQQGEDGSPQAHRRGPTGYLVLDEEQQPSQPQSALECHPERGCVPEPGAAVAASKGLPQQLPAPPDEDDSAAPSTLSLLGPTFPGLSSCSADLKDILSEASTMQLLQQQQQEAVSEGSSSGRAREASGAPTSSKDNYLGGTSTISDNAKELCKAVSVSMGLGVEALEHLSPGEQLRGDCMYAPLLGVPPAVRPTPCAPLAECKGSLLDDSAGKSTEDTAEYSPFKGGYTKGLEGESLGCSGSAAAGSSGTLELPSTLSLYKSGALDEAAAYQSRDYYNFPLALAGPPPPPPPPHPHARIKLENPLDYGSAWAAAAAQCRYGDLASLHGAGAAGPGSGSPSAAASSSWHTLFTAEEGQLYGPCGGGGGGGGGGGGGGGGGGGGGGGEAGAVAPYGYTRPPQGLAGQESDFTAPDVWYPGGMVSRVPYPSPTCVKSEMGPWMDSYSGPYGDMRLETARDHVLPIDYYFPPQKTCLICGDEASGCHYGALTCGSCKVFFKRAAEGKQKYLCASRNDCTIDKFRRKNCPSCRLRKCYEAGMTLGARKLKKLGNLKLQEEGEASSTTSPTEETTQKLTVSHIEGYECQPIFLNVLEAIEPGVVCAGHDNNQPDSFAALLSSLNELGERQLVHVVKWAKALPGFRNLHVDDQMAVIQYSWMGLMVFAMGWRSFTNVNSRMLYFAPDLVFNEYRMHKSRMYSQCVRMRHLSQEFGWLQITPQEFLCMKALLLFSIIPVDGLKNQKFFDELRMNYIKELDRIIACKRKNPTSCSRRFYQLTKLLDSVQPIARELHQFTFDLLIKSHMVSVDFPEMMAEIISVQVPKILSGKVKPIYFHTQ
Method in brief: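 HepG2 cells transiently transfected with AR-Gal4 chimera and GAL4-UAS reporter units; chemical exposure 24 h. Reporter mRNA quantified by RT-PCR with fluorescent labelling and capillary electrophoresis; gain-of-signal fitted against DMSO.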

[13] = ATG_GAL4_TRANS: Attagene TRANS-FACTORIAL HepG2 Assay for GAL4 (Internal Marker) (AID 2282976); conditions: HepG2 Attagene TRANS GAL4 internal marker reporter
Method in brief: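 Background-control readout: GAL4-UAS reporter transcript in transiently transfected HepG2 cells after 24 h compound exposure. Measured by RT-PCR, 6-FAM primer extension, HpaI digest and capillary electrophoresis; gain-of-signal fit versus DMSO.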

[14] = target: Oxysterols receptor LXR-alpha (Homo sapiens) (UniProt Q13133); experiment: ATG_LXRa_TRANS: Attagene TRANS-FACTORIAL HepG2 Assay for human Liver X Receptor alpha (LXRa) (AID 2282980); conditions: HepG2 Attagene TRANS reporter, LXRa transactivation
Method in brief: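 HepG2 cells transiently transfected with GAL4-UAS reporter units for chimeric NR-Gal4 proteins, exposed to chemicals for 24 h. Reporter mRNA quantified by RT-PCR and capillary electrophoresis; gain of signal fitted relative to DMSO.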

[15] = ATG_M_32_TRANS: Attagene TRANS-FACTORIAL HepG2 Assay for M32 Transcription Factor (Internal Marker) (AID 2282984); conditions: HepG2 Attagene TRANS M32 internal marker reporter
Method in brief: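 Capillary electrophoresis of 6-FAM-labelled reporter fragments gives the signal; data fitted for gain over DMSO negative control. Source: HepG2 cells bearing transient multiple reporter transcription units, 24 h exposure.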

[16] = ATG_NF_kB_CIS: Attagene CIS-FACTORIAL HepG2 Assay for human Nuclear Factor Kappa B (NF-kB) (AID 2282991; active = hit-call score of the fitted dose curve at least 0.9, where 1 is the maximum; inactive = score below 0.9); conditions: HepG2 Attagene cis-factorial NF-kB reporter mRNA; actives raise or lower the signal
Method in brief: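 Read-out: reporter transcript levels quantified by RT-PCR plus capillary electrophoresis of 6-FAM-labelled, HpaI-cut fragments. Transfected HepG2 cells, 24 h compound exposure, endogenous NF-kB-driven cis element; gain or loss scored versus DMSO.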

[17] = ATG_M_06_TRANS: Attagene TRANS-FACTORIAL HepG2 Assay for M06 Transcription Factor (Internal Marker) (AID 2282983); conditions: HepG2 Attagene TRANS M06 internal marker reporter
Method in brief: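 HepG2 cells transiently transfected with GAL4-UAS multiple reporter units, dosed 24 h. Reporter RNA reverse-transcribed, PCR-amplified, 6-FAM-labeled, HpaI-digested and quantified by capillary electrophoresis; this internal-marker signal fitted upward relative to DMSO.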

[18] = target: Nuclear receptor subfamily 4 group A member 2 (Homo sapiens) (UniProt P43354); experiment: ATG_NURR1_TRANS: Attagene TRANS-FACTORIAL HepG2 Assay for human Nuclear Receptor Related Protein 1 (NURR1) (AID 2282985); conditions: HepG2 Attagene TRANS reporter, mRNA readout
Method in brief: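 HepG2 / transient MRTU transfection / 24 h compound exposure / RT-PCR + CE fluorescence of reporter mRNA / gain-of-signal vs DMSO.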

Measured: AC50

O=C1c2ccccc2C(=O)C1C(=O)C(c1ccccc1)c1ccc(Cl)cc1 (stereo not given)
inactive: [1] | [4] | [5] | [6] | [8] | [9]
active: [2] 5.66 µM | [3] 163 µM | [7] 173 µM | [10] 27.1 µM | [11] 3.96 µM

COCCl
inactive: [1] | [2] | [12] | [3] | [13] | [5] | [14] | [15] | [7] | [8] | [9] | [10] | [16]

CCCCOP(=O)(CCCC)OCCCC
inactive: [1] | [2] | [12] | [3] | [13] | [4] | [5] | [6] | [17] | [15] | [7] | [8] | [9] | [10] | [16] | [11]

CCOc1ccc(N)cc1
inactive: [1] | [2] | [3] | [4] | [6] | [18] | [8] | [9] | [10] | [11]

C=C(C)C(=O)OCCCCOC(=O)C(=C)C
inactive: [1] | [2] | [3] | [13] | [6] | [18] | [7] | [8] | [9] | [10]
